The campaign covered roughly 5,500 compounds. About 2,000 (36%) were called active. Roughly 18% stayed inconclusive and do not appear here. No stated cut-off is given here; in the data, active means normalized growth mostly below about 0.91 (no sharp cut-off); inconclusive means no clear call, values can overlap the other calls; inactive means mostly above about 0.92. Some of the results follow.
Assay: chemical genetic growth profiling, strain panel (AID 1159580);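 further: tested at 20 µM; growth read once vehicle control cultures reached saturation at 30 °C; 1 = growth at the plate median or of vehicle wells; lower values mean less growth of the strain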
Settings: S. cerevisiae deletion strains, growth OD

Measured: normalized growth

C[C@H]1CC2C3CCC4=CC(=O)C=C[C@]4(C)[C@@]3(Cl)[C@@H](O)C[C@]2(C)[C@@]1(O)C(=O)CO (stereo partly drawn)
inactive: locus YAL013W, strain DEP1, active compounds read low 0.982 | locus YAL040C, strain CLN3, active compounds read low 1.03 | locus YCL061C, strain MRC1 (second series), active compounds read low 1.01 | locus YER002W, strain NOP16, active compounds read low 0.997 | locus YGR078C, strain PAC10, active compounds read low 0.989 | locus YGR229C, strain SMI1, active compounds read low 0.994 | locus YJR075W, strain HOC1, active compounds read low 1.01 | locus YMR263W, strain SAP30, active compounds read low 1.01 | locus YNL153C, strain GIM3, active compounds read low 0.981 | locus YNL175C, strain NOP13, active compounds read low 0.994 | locus YNL197C, strain WHI3, active compounds read low 0.934 | locus YNL224C, strain SQS1, active compounds read low 0.967 | locus YOR083W, strain WHI5 (second series), active compounds read low 0.954
